# The campaign covered roughly 48,000 compounds. About 13,000 (27%) showed an effect of 50% or more. Some of the results follow.
# System: Wolbachia pipientis
# Experiment: Anti-Wolbachia Cell-Based Screen
# Type: functional
# Design: scale not given: in the data most compounds retested in dose-response had high values
# Conditions: 5 µM
row,Compound,Percent Effect [%]
1,Cc1nnc2n1CCN(Cc1csc(COc3ccccc3)n1)C2,109.3
2,Cc1cnc(C)c(N2CCCC(CC3CC3)(C(=O)O)C2)n1 (stereo unspecified),0.08182
3,Cc1nn(C)c2nc(-c3ccccn3)nc(NCCCOC(C)C)c12,-17.61
4,COc1ccccc1-c1nc(C(=O)N(C)C)n2ccncc12,107.3
5,Cn1cc(C(=O)N2CCCC(c3cnccn3)C2)cn1 (stereo unspecified),131
6,Cn1cncc1-c1nnc([C@H]2CCN(Cc3cccnc3)C2)o1,-10.77
7,O=C(NCCC1=CCCCC1)C1CCCN(c2ccc3nncn3n2)C1 (stereo unspecified),4.301
8,CCC(CNC(=O)Cc1c(C)noc1C)N1CCCC1 (stereo unspecified),6.109
9,c1cnc(Nc2cc(CCC3CCNCC3)ccn2)cn1,61.48
10,Cc1ccc(C(=O)N2CCOCC2)cc1NCc1ccsc1,-10.53
11,Cc1ccc(-n2cc(S(=O)(=O)Nc3cccc(C(=O)O)c3C)cn2)cc1,125.3
12,Cc1ccc(C(=O)N2CCCC(C(=O)N3CCCCC3)C2)c(O)c1 (stereo unspecified),-5.568
13,CC(C)N1CCC(Cc2cc(-c3ccccc3C(=O)O)ncn2)CC1,-18.63
14,CC(C)Sc1nnc(CCNC(=O)OC(C)(C)C)o1,12.98
15,Cc1cc(C(=O)NC2CCCN(c3ccccc3)C2=O)on1 (stereo unspecified),-7.232
16,CN1CCN(c2ncccn2)CC(C(=O)N(C)C)C1 (stereo unspecified),92.05
17,O=C(NCC[S+]([O-])c1ccccc1)NCC(F)(F)F (stereo unspecified),-2.779
18,O=C(NC1CCS(=O)(=O)C1)N1CCN(c2cnccn2)CC1 (stereo unspecified),3.203
19,O=C(CCc1ccsc1)Nc1cnccc1O,9.927
20,CCc1nc(CC(=O)N2CCn3c(nnc3C(F)(F)F)C2)cs1,-0.3988
21,O=C(NCC1CC1)C1=NOC2(CCN(Cc3ccc(Cl)c(F)c3)C2)C1 (stereo unspecified),0.8389
22,Cn1ccnc1CN1CCN(CC(O)c2ccco2)CC1 (stereo unspecified),3.847
23,COc1ccc2c(O)c(NC(=O)NCC3CC3)cnc2c1,-18.39

row,Compound,Percent Effect [%]
1,O=C(NCCN1CCNCC1)c1nc2ccccc2c(=O)[nH]1,-2.833
2,CCn1ccnc1CN1CCN(c2ccc3nnc(C)n3n2)CC1,-14.29
3,CCc1cnc(CN(C)C2CCN(Cc3nnc(C4CC4)n3C)C2)o1 (stereo unspecified),100.6
4,O=C(c1cc(=O)[nH]c(=O)[nH]1)N1CCCCC1c1nc2cc(F)ccc2[nH]1 (stereo unspecified),-7.879
5,CC(=O)N1Cc2ccccc2CC1C(=O)Nc1cc(C)ccn1 (stereo unspecified),-13.21
6,Cn1c(N)nnc1SC1CCCN(c2ccccc2)C1=O (stereo unspecified),-9.447
7,O=C(NCCOc1cccc(Cl)c1)C1CC(=O)N(CC2CC2)C1 (stereo unspecified),-4.254
8,O=C(NCCCc1ccco1)c1ccc(N2CCOCC2)cc1,-6.417
9,Cc1cnn(C2CCCN(C(=O)CCCNc3ncccn3)C2)c1 (stereo unspecified),0.4653
10,CN1C(=O)CC2(CCN(S(=O)(=O)c3cccs3)CC2)c2ccccc21,10.11
11,COCCc1noc(CN2CCCC(Cn3nc(C)nc3C)C2)n1 (stereo unspecified),0.4033
12,COCc1nc(CN2CC(=O)N(C)c3ccccc3C2=O)no1,-2.193
13,CS(=O)(=O)Cc1nc(CNc2ccc(F)c(F)c2)cs1,12.98
14,CCOc1nnc(CN(Cc2ccccc2)CC(O)c2ccco2)s1 (stereo unspecified),2.067
15,Cc1nc(C2CCCN2C(=O)CCCOc2cccc(F)c2)no1 (stereo unspecified),-14
16,Cc1ncc(CN(C)C2CCCN(CCc3ccccc3)C2)n1C (stereo unspecified),-4.655
17,CN(C)CCNc1cc(-c2ncccc2C(F)(F)F)c2cc[nH]c2n1,-6.362
18,Cc1nonc1CN(C)Cc1nc(-c2ccccc2Cl)oc1C,-14.91
19,CC(C)c1ccc(O)c(C(=O)NC2CCN(c3ncccn3)CC2)c1,6.653
20,COC(=O)c1ccc(Cl)c(S(=O)(=O)Nc2ccc(F)c(C(N)=O)c2)c1,-0.6488
21,CCc1ccc(C(=O)N2CCC(c3nncn3CC)CC2)o1,130.6
22,O=C(NC[C@H]1OC[C@@H]2CCN(Cc3ccco3)C[C@@H]21)c1ccnnc1.O=C(O)C(F)(F)F,121
23,O=C(O)C(F)(F)F.O=C(c1cnccn1)N1CCCC2(CCN(Cc3ccsc3)CC2)C1,106.6

row,Compound,Percent Effect [%]
1,CCN(CC)CC1CN(Cc2c(C)noc2C)Cc2nccn2C1 (stereo unspecified),-2.257
2,COC(=O)C1(NCc2nc(C)c(C)o2)CCC(C)CC1 (stereo unspecified),-8.144
3,CC(C)N1CCCC(c2cc(C(F)(F)F)nc3nccn23)C1 (stereo unspecified),97.97
4,CC(=O)N1CC(=O)N(c2ccccc2)CC12CCN(Cc1nccs1)C2.O=C(O)C(F)(F)F (stereo unspecified),-14.31
5,CCN1CCN(c2ccc(NC(C)c3nc(C(C)C)no3)c(C)c2)CC1 (stereo unspecified),117.8
6,Cc1nc(-c2cn(CCN)nn2)n(-c2ccc3c(c2)CCC3)n1,-87.51
7,CCn1c(CC2CCN(C(=O)C3COCCO3)CC2)nn(C)c1=O (stereo unspecified),-4.106
8,CC(=O)N[C@@H]1CN(C(=O)c2ccc[nH]2)C[C@H]1c1ccc(C)o1,-8.166
9,CC1c2cc(F)ccc2CCN1CCS(=O)(=O)C(C)C (stereo unspecified),14
10,CC(C)(C)NC(=O)CN1CCCN(Cc2ccc(C#N)cc2)CC1,13.98
11,CCc1csc(CNC2CCN(c3ccc(C)cc3)CC2)n1,-9.18
12,Cc1sc2nc(C(F)(F)F)nc(N3CCCN(C)CC3)c2c1C,3.641
13,Cc1cc(C)nc(N2CCC(c3ccnc(N(C)C)n3)CC2)n1,86.89
14,O=C(O)C(F)(F)F.O=C(O)C(F)(F)F.O=S(=O)(NCC1OCCc2cn(Cc3ccccn3)nc21)C1CC1 (stereo unspecified),3.652
15,Cc1cc2c(=O)n(CCOCCO)cnc2s1,-13.8
16,CCc1n[nH]c(SCC(=O)N2CCc3[nH]nc(C4CCC4)c3C2)n1,-5.998
17,CC(C)c1nnc(NC(=O)N2CCCC2c2ccncc2)s1 (stereo unspecified),0.4499
18,CN1CCCN(C(=O)c2cc3c(s2)CCN3C(=O)C2CC2)CC1,2.998
19,Cn1nc(C(=O)N2CCCC2)c2c1CN(CC1CCOCC1)C2,-10.68
20,COc1ccccc1OC1CCN(C(=O)CCCN2CCOCC2)CC1,10.26
21,Cc1nc(CN2C[C@@H]3CCCO[C@@H]3[C@H](NC(=O)CC3CC3)C2)cs1.O=C(O)C(F)(F)F,-2.843
22,CC(C)N1[C@H](Cn2cncn2)C[C@@H]2CN(Cc3nccn3C)CC[C@@H]21.O=C(O)C(F)(F)F.O=C(O)C(F)(F)F.O=C(O)C(F)(F)F,2.762
23,N#Cc1cc2c(nc1O)CCCCC2,109.4

row,Compound,Percent Effect [%]
1,COCc1nn(C(C)C)c2c1CCN(Cc1cccs1)C2.O=C(O)C(F)(F)F,0.7419
2,CCc1noc(CN(C)Cc2cc(Br)ccc2OC)n1,4.438
3,CCn1nccc1C(=O)N1CCCCC1CCc1ccc(O)cc1 (stereo unspecified),1.71
4,O=C(Cn1ccc(=O)[nH]c1=O)NCC1Cc2ccccc2O1 (stereo unspecified),0.2234
5,CCn1ccnc1CN1CCN(CC(=O)NC(=O)NC2CC2)CC1,-16.24
6,CC(C)c1nccn1CCCNC(=O)c1ccc(N(C)C)nc1,-4.813
7,O=C(NCC1CCOC1)c1csc(-c2ccc(F)cc2)n1 (stereo unspecified),81.86
8,CCOC(=O)N1CCN(C(=O)c2sc(-c3ccccc3F)nc2C)CC1,4.725
9,COc1cc(Br)c(CNC(C)c2nnc3n2CCC3)cc1OC (stereo unspecified),2.226
10,CN(C)S(=O)(=O)N1CCC(OCCCc2ccccc2)C1 (stereo unspecified),-12.64
11,Cn1cnc(S(=O)(=O)NCCCN2CCCC2=O)c1Cl,106
12,NC(=O)c1ccc(N2CCCCC2)c(NC(=O)c2cc(Br)ccc2F)c1,10.52
13,COCC1c2c(cnn2C)CCN1Cc1ccc(F)cc1.O=C(O)C(F)(F)F.O=C(O)C(F)(F)F (stereo unspecified),5.645
14,COc1ccc(CNc2cnn(CC(F)F)c2)cc1,98.47
15,COCCN1CCN(CC2(O)CCCCC2)CC1,-7.115
16,CCOCc1ncn2c1CN(S(=O)(=O)c1cccs1)CC2,-7.388
17,O=C(Cc1ccc2c(c1)OCCO2)N1CCCC(n2cncn2)C1 (stereo unspecified),8.803
18,O=C1CO[C@H]2CN(S(=O)(=O)c3ccccc3)C[C@H]2N1Cc1ccccc1,-0.9845
19,Cc1sc(-n2cnnn2)c(C(=O)NC(C)C)c1C,78.35
20,Cn1ccc(C(=O)N2CCOC3(COCCN(CC4CC4)C3)C2)n1.O=C(O)C(F)(F)F (stereo unspecified),108.5
21,CCCNC(=O)CNc1ccc2c(c1)N(C(=O)OC(C)(C)C)CCC2,-19.09
22,Cc1oncc1C(=O)N1CCC2(CC1)CC(N1CCOCC1)C2.O=C(O)C(F)(F)F,99.49
23,COc1nn(C)cc1C(=O)NCC(OC)c1ccccc1C (stereo unspecified),0.6487

row,Compound,Percent Effect [%]
1,CC(C)c1nccn1-c1nccnc1C1CCCN1Cc1cccnc1 (stereo unspecified),125.6
2,CN(C)CCNc1cc(-c2ccc[nH]c2=O)c2cc[nH]c2n1,6.813
3,CC(C)(C)NC(=O)N1CCN2C(=O)OCC2C1 (stereo unspecified),-12.64
4,CS(=O)(=O)NC1CCN(C(=O)c2ccc(F)cc2)CC1,22.77
5,Cn1cccc1-c1cc(C(=O)NCCCc2csc(N)n2)[nH]n1,-5.944
6,CC(Cn1cccn1)NCc1csc(-c2ccccc2F)n1 (stereo unspecified),0.9927
7,CN1CCN(Cc2nc3c(s2)CCCC3)[C@H]2CS(=O)(=O)C[C@H]21,-12.07
8,CNC(=O)[C@H]1C[C@@H]2CN(C(=O)c3ccncc3)C[C@@H]2N1S(C)(=O)=O.O=C(O)C(F)(F)F,89.45
9,Cc1nnc(CN2CCCC2c2ccc(Cl)c(Cl)c2)o1 (stereo unspecified),-0.8555
10,CCN(Cc1ccncc1)c1cc(C2CCN2C(C)=O)nc(C)n1 (stereo unspecified),128.1
11,O=C(O)C(F)(F)F.O=S(=O)(C1CC1)N1CCCn2cnc(COc3cccnc3)c2C1,121.6
12,COCCN1CCC12CCN(C(=O)c1ccsc1)CC2.O=C(O)C(F)(F)F,-8.3
13,Cc1ccc(C(=O)N2CCC3(CC2)c2ccccc2[C@@H](N)[C@@H]3O)c(=O)[nH]1,1.157
14,CN(C)CC(=O)N1CCc2sc(C(=O)N3CCN(C)CC3)cc21,110.2
15,COc1cc2ncn(CC(=O)NCCCN(C)C)c(=O)c2cc1OC,7.86
16,CCOC1CC2(CCN(CCO)CC2)c2ccc(C)cc21 (stereo unspecified),12.38
17,Cc1noc2ncc(C(=O)N3CCCC3c3cnn(C)c3)cc12 (stereo unspecified),9.393
18,C/C=C(\C)CN(CCN1CCOCC1)Cc1ccco1,118.7
19,CC(=O)NC1CCCN(C(=O)NCCOc2ccc3c(c2)OCO3)C1 (stereo unspecified),106.3
